# From PubChem BioAssay AID493170 (National Center for Advancing Translational Sciences (NCATS), 2011)
# Inconclusive results are not listed. A call without a number means that no potency is given here. The source made the active and inactive calls. The call rests on the fitted dose curve; in most records, active means well fitted inhibition curve with a large enough effect; inconclusive means small, poorly fitted or top-dose-only effect, or effect the other way; inactive means flat fitted curve, though single readings scatter.
# Molecular target: Ubiquitin carboxyl-terminal hydrolase 2 (Homo sapiens) (UniProt O75604)
# Assay: Ub-rhodamine 110 based assay for inhibitors Ubiquitin-specific Protease USP2a; further: nearly all actives have a fitted effect of over 50% in size
# Conditions: USP2a Ub-rhodamine110 cleavage, fluorescence; series mostly up to 38.3 µM
# Outline: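 Kinetic fluorescence (485/531 nm) read each minute over 7 min after adding Ub-Rhod110 (150 nM final) to USP2a (5 nM final). The enzyme had 30 min RT exposure to compounds beforehand in Tris pH 8.0 buffer with CaCl2, CHAPS and beta-ME.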
# Potency means the concentration at half of the fitted maximal effect.
# Sequence of Ubiquitin carboxyl-terminal hydrolase 2 (Homo sapiens) (O75604 whole entry, looked up): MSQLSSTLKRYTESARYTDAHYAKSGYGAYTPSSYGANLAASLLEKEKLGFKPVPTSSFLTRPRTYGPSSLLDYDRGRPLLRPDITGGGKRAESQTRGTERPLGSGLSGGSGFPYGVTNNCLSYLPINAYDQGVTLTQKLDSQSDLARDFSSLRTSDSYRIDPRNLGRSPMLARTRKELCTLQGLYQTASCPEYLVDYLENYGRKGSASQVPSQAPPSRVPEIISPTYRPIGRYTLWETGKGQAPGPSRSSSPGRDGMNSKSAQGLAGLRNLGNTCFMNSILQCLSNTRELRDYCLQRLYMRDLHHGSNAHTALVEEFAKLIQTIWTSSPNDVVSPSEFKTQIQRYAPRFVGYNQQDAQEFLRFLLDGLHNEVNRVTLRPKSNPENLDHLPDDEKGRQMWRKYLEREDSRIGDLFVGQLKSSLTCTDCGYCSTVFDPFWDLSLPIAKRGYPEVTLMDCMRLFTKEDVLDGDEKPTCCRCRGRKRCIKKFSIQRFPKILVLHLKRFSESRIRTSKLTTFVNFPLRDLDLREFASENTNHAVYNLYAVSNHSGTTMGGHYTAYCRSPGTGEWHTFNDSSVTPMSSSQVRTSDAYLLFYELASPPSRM
row,SMILES,Potency
1,Cc1cc(C)n2nc(S(=O)(=O)NCCc3ccccc3)nc2n1,inactive
2,CCC(C)Cn1c(O)cc2nn(-c3nc4ccccc4s3)c(=O)c-2c1C (configuration not stated),10 µM (active)
3,Cn1c(SCc2nc3ccccc3s2)nnc1-c1cccs1,inactive
4,Cc1cc(C(=O)CSc2nnc(Nc3ccccc3F)s2)c(C)n1CC1CCCO1 (configuration not stated),inactive
5,Cc1cc(=O)n2[nH]c(-c3sccc3-n3c(C)ccc3C)cc2n1,10 µM (active)
6,FC(F)Sc1ccc(NC(=S)NC2CCCCC2)cc1,inactive
7,O=C(Oc1ccccc1C(=O)Nc1ccccc1)c1ccccc1Br,inactive
8,O=C(/C=C/c1ccc(O)c(O)c1)c1ccc(S(=O)(=O)N2CCCCCC2)cc1,3.98 µM (active)
9,C(=N\N(c1ccccc1)c1ccccc1)/c1ccccn1,inactive
10,CC1(C)CC(=O)C2=C(C1)NCN(CCCN1CCOCC1)C2,inactive
11,Cn1c(C(=O)NCCN2CCOCC2)cc2c(=O)n(C)c3ccccc3c21,inactive
12,COc1ccc(S(=O)(=O)N2CCCC2C(=O)NCc2cccs2)cc1 (configuration not stated),inactive
13,NC(=O)C[C@@H]1N[C@]2(C(=O)Nc3ccccc32)[C@@H]2C(=O)N(c3cc(C(F)(F)F)ccc3Cl)C(=O)[C@H]12,inactive
14,COc1cc(C(O)P(=O)(OC(C)C)c2ccc(N(C)C)cc2)cc(OC)c1OC (configuration not stated),inactive
15,c1ccc(CN2CCN(CCOCCOc3cccc4ccccc34)CC2)cc1,inactive
16,Cc1ccc(Nc2cc(C)nc(NCc3ccccc3)n2)cc1,inactive
17,Cc1ccc(N2CCN(C(=O)CCc3nc4ccccc4[nH]3)CC2)c(C)c1,inactive
